Laboratory results as given in the supplement of paper PMC12636033.
± gives the standard deviation of the averaged measurements. Whole data set: some 33,000 sequences, median “E-score (rank enrichment, -0.5 to 0.5)” near -0.0068, cut for the highest 2% near 0.24. The full list was thinned out, with the highest values kept by preference.

Test system: muMax20 (Max(13-93) K31hArg/K57hArg, M65Nle)
Assay: PBM 8-mer E-score (E-score (rank enrichment, -0.5 to 0.5)); higher = stronger preferential binding
Procedure: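 Protein binding microarray (universal PBM chip covering all 10-mers in fixed probe flanks) with chemically synthesized human Max(13-93) bHLH-LZ analogs (not full-length Max) bearing noncanonical residues (hArg, Tha, Aib, Nle at 65) and aromatic Cys staples. Read-out per 8-mer (and its reverse complement): E-score (rank-based enrichment, -0.5 to 0.5) and Z-score of median probe intensity.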

| Sequence | PBM 8-mer E-score |
| --- | --- |
| GCACCCGA | -0.265 ± 0.009 |
| AGTGTAGG | 0.0989 ± 0.087 |
| CACATGTG | 0.418 ± 0.015 |
| CTTGGAGC | -0.103 ± 0.13 |
| GCAGATCA | -0.15 ± 0.0073 |
| AGTTAGTA | 0.27 ± 0.033 |
| ATAGAAGC | 0.041 ± 0.086 |
| GTCTGCCA | -0.165 ± 0.0054 |
| ACTATAGG | 0.0643 ± 0.011 |
| GCTTTTTA | 0.292 ± 0.084 |
| CTATTAAA | 0.159 ± 0.025 |
| ACGGAATA | -0.0839 ± 0.0017 |
| AGTTGCAC | -0.00822 ± 0.011 |
| GTATAAGA | 0.138 ± 0.044 |
| CTGTAACA | 0.0977 ± 0.058 |
| CGATGCAG | -0.0636 ± 0.022 |
| ATGGTAAC | 0.26 ± 0.046 |
| AGGTCCGC | -0.129 ± 0.034 |
| TCATCTCA | -0.000685 ± 0.13 |
| ATAATCGG | 0.137 ± 0.011 |
| ACCACGCA | -0.00629 ± 0.023 |
| GGCGTACA | -0.082 ± 0.02 |

| Sequence | PBM 8-mer E-score |
| --- | --- |
| CTAGCGAC | -0.0457 ± 0.095 |
| ATCCTACA | -0.0539 ± 0.011 |
| TAGGATGA | -0.00288 ± 0.12 |
| GAAACATA | 0.249 ± 0.1 |
| GCAAGGCA | 0.0264 ± 0.067 |
| AAAGATCG | -0.152 ± 0.035 |
| AAGGCCGG | -0.243 ± 0.084 |
| AAAACCTT | 0.103 ± 0.011 |
| AGGTGGTG | 0.0398 ± 0.076 |
| ACATAATG | 0.231 ± 0.099 |
| CTAGTGCA | 0.0056 ± 0.097 |
| AAGTGATG | 0.129 ± 0.12 |
| AAGGGAAG | 0.201 ± 0.074 |
| CATGAATA | 0.192 ± 0.13 |
| AATTGGGA | 0.239 ± 0.021 |
| ATCAATTA | 0.229 ± 0.068 |
| CACGTGTA | 0.444 ± 0.054 |
| ATAACGTA | 0.24 ± 0.0069 |
| ACAAACCC | 0.11 ± 0.054 |
| GTTAATCA | 0.204 ± 0.072 |
| ATTTTCAC | -0.00186 ± 0.074 |
| TCAGGTAA | 0.0683 ± 0.047 |

| Sequence | PBM 8-mer E-score |
| --- | --- |
| AATGACCC | 0.074 ± 0.021 |
| ACACCGAT | -0.183 ± 0.16 |
| GTGTAAAA | 0.113 ± 0.016 |
| AAGAACTC | -0.0481 ± 0.11 |
| ACATTTGG | 0.0453 ± 0.092 |
| CCCATGGC | -0.167 ± 0.041 |
| CACGTGAA | 0.368 ± 0.099 |
| TGGTTACA | 0.0957 ± 0.036 |
| CTGGACTC | -0.0856 ± 0.022 |
| CACGTATC | 0.158 ± 0.0092 |
| CATGCACA | 0.317 ± 0.082 |
| GTACATAA | 0.175 ± 0.0024 |
| CCGTGCTA | -0.0534 ± 0.02 |
| ACGTGTAA | 0.327 ± 0.048 |
| ATAAAAAC | 0.109 ± 0.079 |
| CAAGGATA | 0.00143 ± 0.082 |
| CCCACCCC | 0.258 ± 0.018 |
| ACTGTTCC | -0.187 ± 0.12 |
| TAATATTA | 0.337 ± 0.011 |
| AGACAACA | 0.0868 ± 0.027 |
| CACATATG | 0.131 ± 0.036 |
| CTAGTAAC | 0.196 ± 0.0053 |

| Sequence | PBM 8-mer E-score |
| --- | --- |
| CAGCCGAC | -0.22 ± 0.12 |
| CCATATAA | 0.225 ± 0.044 |
| AACCATTG | -0.0386 ± 0.14 |
| TGTTATAA | 0.279 ± 0.056 |
| AAAGCTGG | 0.0179 ± 0.046 |
| TAAACACA | 0.218 ± 0.043 |
| TAAATCAA | 0.261 ± 0.01 |
| GATTGTAA | 0.0589 ± 0.011 |
| AAGATAAG | 0.15 ± 0.031 |
| GGGTACAA | 0.0175 ± 0.13 |
| GCGCGAAC | -0.0762 ± 0.17 |
| CGTATACA | 0.216 ± 0.049 |
| AACAAGAT | 0.22 ± 0.029 |
| CGGCTACC | -0.274 ± 0.058 |
| ACGTTCCT | 0.0666 ± 0.011 |
| AAATAATT | 0.242 ± 0.046 |
| AGTTGGGG | 0.0207 ± 0.062 |
| GACACGAC | 0.0582 ± 0.097 |
| CGATATAG | 0.044 ± 0.12 |
| CAAACAAA | 0.185 ± 0.03 |
